Experimental findings from PubChem BioAssay (NCI) are described below.

A short description of experiment [1]: NCI Yeast Anticancer Drug Screen. Data for the rad50 strain (AID 155).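 Further: 0% = growth of vehicle-only cultures of the same strain.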 The settings on record: S. cerevisiae rad50 strain growth inhibition, hits give high values. The procedure, abridged:
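Cells are treated with compound, grown, and their growth is then scored against vehicle-only cultures of the same repair-deficient yeast strain.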

The nature of experiment [2]: NCI Yeast Anticancer Drug Screen. Data for the mec2-1 strain (AID 157). The following applies: S. cerevisiae mec2-1 strain, hits give high values. The essentials:
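Growth inhibition is read against vehicle-treated controls after compound exposure of the mec2-1 yeast strain, which is defective in DNA damage repair or cell cycle control.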

Experiment [3] in a line: NCI Yeast Anticancer Drug Screen. Data for the sgs1 mgt1 strain (AID 161).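 Further: 0% = growth of cultures given vehicle only.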 The following applies: S. cerevisiae sgs1 mgt1 strain, hits give high values. The procedure, abridged: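 Compounds are added to genetically altered yeast, and growth is compared with cultures given vehicle alone to give percent inhibition.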
Experiment [4] is described as follows: NCI Yeast Anticancer Drug Screen. Data for the cln2 rad14 strain (AID 165).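 Further: 0% = growth equal to vehicle treated cultures.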 The settings on record: S. cerevisiae cln2 rad14 strain, hits give high values. The procedure, abridged:
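Growth inhibition, relative to vehicle-treated controls, is the read-out. The test organism is a yeast strain with defined genetic alterations, cln2 rad14.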

Experiment [5] is described as follows: NCI Yeast Anticancer Drug Screen. Data for the bub3 strain (AID 167). The following applies: S. cerevisiae bub3 mutant strain, hits give high values. The essentials:
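Part of a panel of yeast mutants defective in DNA damage repair or cell cycle regulation. Each strain is grown with compound, and inhibition is calculated relative to solvent-treated cultures.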

Experiment [6] can be described thus: NCI Yeast Anticancer Drug Screen. Data for the mlh1 rad18 strain (AID 175). The following applies: S. cerevisiae mlh1 rad18 strain growth inhibition, hits give high values. The procedure, abridged: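 Cells of a genetically altered yeast strain, deficient in DNA damage repair, were treated with compound. Their growth was then compared with that of vehicle-treated cultures to give inhibition.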

[7] abbreviates: at 5.0 µM (retest, dose inferred, filed as 0.5).
The mark [8] stands for this setting: at 50.0 µM (retest, dose inferred, filed as 5.0).

Where “and” joins values, the source holds several entries; their conditions need not be identical. Equal entries are not always repeated. About 79,000 compounds went through this panel and 15% of them were active in at least one assay; those are over-represented in the sample as a whole. Values without a mark were called inactive. Calls of active or inactive are those of the source. No stated cut-off is given here; in the data, active means growth inhibition above about 70%; inactive means the rest.

As for `O=C(CF)CCl`, the growth inhibition is 89% (active) in experiment [1] (setting [7]); 98% (active) in experiment [1] (setting [8]); 25% in experiment [2] (setting [7]); 99% (active) in experiment [2] (setting [8]); 88% (active) in experiment [3] (setting [7]); 65% in experiment [3] (setting [8]). The growth inhibition was 79% (active) in experiment [4] (setting [7]); 99% (active) in experiment [4] (setting [8]); 32% in experiment [5] (setting [7]); 99% (active) in experiment [5] (setting [8]); 69% in experiment [6] (setting [7]); 98% (active) in experiment [6] (setting [8]).

Regarding `O=[N+]([O-])c1cc(Cl)c(Cl)cc1[N+](=O)[O-]`, the growth inhibition in experiment [1] (setting [7]) is 83% (active); in experiment [1] (setting [8]) it was 99% (active); in experiment [2] (setting [7]) it was 16%; in experiment [2] (setting [8]) it was 99% (active); in experiment [3] (setting [7]) it was 41%; in experiment [3] (setting [8]), 100% (active). In addition, the growth inhibition is -2% in experiment [4] (setting [7]); 99% (active) in experiment [4] (setting [8]); 14% in experiment [5] (setting [7]); 99% (active) in experiment [5] (setting [8]); -11% in experiment [6] (setting [7]); 98% (active) in experiment [6] (setting [8]).

With `CC(=O)O[C@H]1CCC2[C@@H]3CCC4c5nonc5CC[C@]4(C)C3CC[C@@]21C` (stereo not given in full), the growth inhibition is 28.4% in experiment [1] (at 50.0 µM); 5.55% in experiment [2] (at 50.0 µM); 22.9% in experiment [3] (at 50.0 µM); 35.1% in experiment [4] (at 50.0 µM); 27.6% in experiment [5] (at 50.0 µM).

For the molecule `CP1(=O)CCC23CCCCC21O3` (stereo not given), the growth inhibition in experiment [1] (at 50.0 µM) is 7.9%; in experiment [2] (at 50.0 µM), -34.8%; in experiment [3] (at 50.0 µM), -2.3%; in experiment [4] (at 50.0 µM), -20.8%; in experiment [5] (at 50.0 µM), 11.7%; in experiment [6] (at 50.0 µM) it was -4.25%.

`CCOC(=O)C(Cc1ccc(N(CCCl)CCCl)cc1)NC(=O)CNC(C)=O` (stereo not given): the growth inhibition was 2.4% in experiment [1] (at 50.0 µM); -7.85% in experiment [2] (at 50.0 µM); 14.7% in experiment [3] (at 50.0 µM); 1.45% in experiment [4] (at 50.0 µM); -10.4% in experiment [5] (at 50.0 µM); 10.3% in experiment [6] (at 50.0 µM).

For the molecule `C=CCc1cc(-c2cc(CC=C)c(O)c(CN(CCCl)CCCl)c2)cc(CN(CCCl)CCCl)c1O`, the growth inhibition in experiment [1] (at 50.0 µM) is 41.5%; in experiment [2] (at 50.0 µM), 49.8%; in experiment [3] (at 50.0 µM), 47.1%; in experiment [4] (at 50.0 µM) it was 43.1%; in experiment [5] (at 50.0 µM), 60%; in experiment [6] (at 50.0 µM), 44.1%.

`CCCC(=O)OCC[N+](C)(C)C`: the growth inhibition in experiment [1] (at 50.0 µM) is -1.35% and 12.7%; in experiment [2] (at 50.0 µM), -21.9% and -18.6%; in experiment [3] (at 50.0 µM), -10.7% and 25.4%; in experiment [4] (at 50.0 µM), 18.9% and 5.95%; in experiment [5] (at 50.0 µM), -12.1% and 6.6%; in experiment [6] (at 50.0 µM), 4.05% and 18.2%.

For `COc1ccc2nc3cc(Cl)ccc3c(NCCCN(CCCl)CCCl)c2c1`, the growth inhibition in experiment [1] (at 50.0 µM) was 51%; in experiment [2] (at 50.0 µM), 19.2%; in experiment [3] (at 50.0 µM) it was 37.2%; in experiment [4] (at 50.0 µM), 34.2%; in experiment [5] (at 50.0 µM), 7.6%.

For `O=C([O-])CC(=O)[O-].[NH-][C@@H]1CCCC[C@H]1[NH-].[Pt+4]`, the growth inhibition in experiment [1] (at 50.0 µM) is -14.2%; in experiment [2] (at 50.0 µM), -15.5%; in experiment [3] (at 50.0 µM) it was -24.5%; in experiment [4] (at 50.0 µM), -25.1%; in experiment [5] (at 50.0 µM), -24.5%.

Regarding `CC(C)CC(=O)[O-].CC(C)CC(=O)[O-].N.N.N.N.[Co+3].[O-][Cl+3]([O-])([O-])O.[O-][Cl+3]([O-])([O-])[O-]`, the growth inhibition was -23.6% in experiment [1] (at 50.0 µM); -6.2% in experiment [2] (at 50.0 µM); -42.2% in experiment [3] (at 50.0 µM); -20.9% in experiment [4] (at 50.0 µM); -16.2% in experiment [5] (at 50.0 µM); -14.8% in experiment [6] (at 50.0 µM).

On to `C/C(=N\N=C(\[Se])N(C)C)c1ccccn1`, for which the growth inhibition in experiment [1] (at 50.0 µM) was 86.9% (active); in experiment [2] (at 50.0 µM), 89.9% (active); in experiment [3] (at 50.0 µM), 89.7% (active); in experiment [4] (at 50.0 µM), 89.3% (active); in experiment [5] (at 50.0 µM), 87.1% (active).

Consider `N.N.N.O=N[O-].O=N[O-].O=N[O-].[Co+3]`, for which the growth inhibition in experiment [1] (at 50.0 µM) is -2.05%; in experiment [2] (at 50.0 µM) it was 9.65%; in experiment [3] (at 50.0 µM), -6.25%; in experiment [4] (at 50.0 µM) it was 18.6%; in experiment [5] (at 50.0 µM), 6.5%.

With `COc1cc(N=Nc2cccc(C(=O)O)c2)ccc1N(CCCl)CCCl`, the growth inhibition in experiment [1] (at 50.0 µM) was -12.4%; in experiment [2] (at 50.0 µM), -16.4%; in experiment [3] (at 50.0 µM), -30.9%; in experiment [4] (at 50.0 µM) it was 17.7%; in experiment [5] (at 50.0 µM) it was -3.3%; in experiment [6] (at 50.0 µM) it was -23.3%.

With `O=C(OC1CN2CCC1CC2)N(c1ccccc1)c1ccccc1` (stereo not given), the growth inhibition in experiment [1] (at 50.0 µM) was 2.35%; in experiment [2] (at 50.0 µM), 0.25%; in experiment [3] (at 50.0 µM) it was -4.1%; in experiment [4] (at 50.0 µM), -4.75%; in experiment [5] (at 50.0 µM), 3.5%; in experiment [6] (at 50.0 µM), 13.3%.

For the molecule `Nc1nc(N)n2c(N)nnc2n1`, the growth inhibition in experiment [1] (at 50.0 µM) was -3.4%; in experiment [2] (at 50.0 µM), -19.4%; in experiment [3] (at 50.0 µM), -0.25%; in experiment [4] (at 50.0 µM), 1.5%; in experiment [5] (at 50.0 µM) it was 4.65%.

Regarding `S=C(SSC(=S)N(Cc1ccccc1)Cc1ccccc1)N(Cc1ccccc1)Cc1ccccc1`, the growth inhibition was -1.7% in experiment [1] (at 50.0 µM); 11.6% in experiment [2] (at 50.0 µM); 2.95% in experiment [3] (at 50.0 µM); -14.3% in experiment [4] (at 50.0 µM); -20.6% in experiment [5] (at 50.0 µM).

On to `CCOC(=O)C(CC(C)C)NC(=O)C(N)Cc1ccc(N(CCCl)CCCl)cc1` (stereo not given), for which the growth inhibition in experiment [1] (at 50.0 µM) is -2.4%; in experiment [2] (at 50.0 µM), -8.9%; in experiment [3] (at 50.0 µM), -27.1%; in experiment [4] (at 50.0 µM), -17.6%; in experiment [5] (at 50.0 µM), -30.1%.

On to `COc1cccc2c1C(=O)c1c(O)c3c(c(O)c1C2=O)CC(O)(C(=O)CO)CC3OC1CC(N2CCOCC2C#N)C(O)C(C)O1` (stereo not given), for which the growth inhibition in experiment [1] (at 50.0 µM) is 86.7% (active); in experiment [2] (at 50.0 µM), 90.2% (active); in experiment [3] (at 50.0 µM), 88.9% (active); in experiment [4] (at 50.0 µM) it was 86.5% (active); in experiment [5] (at 50.0 µM) it was 88.2% (active).

As to `CCN(CC)CCN(Cc1ccccc1)C(=O)C(O)(c1ccccc1)c1ccccc1`, the growth inhibition is -0.4% in experiment [1] (at 50.0 µM); -23.6% in experiment [2] (at 50.0 µM); -4.05% in experiment [3] (at 50.0 µM); -39.4% in experiment [4] (at 50.0 µM); -1.5% in experiment [5] (at 50.0 µM); -24.6% in experiment [6] (at 50.0 µM).

For the molecule `c1ccc(C[n+]2ccc(-c3ccccc3)cc2)cc1`, the growth inhibition in experiment [1] (at 50.0 µM) was -5.75%; in experiment [2] (at 50.0 µM), 5.5%; in experiment [3] (at 50.0 µM), -0.35%; in experiment [4] (at 50.0 µM) it was -7.25%; in experiment [5] (at 50.0 µM), -7.15%; in experiment [6] (at 50.0 µM), -19.5%.

For the molecule `CCC1(OC(=O)CNC)C(=O)OCc2c1cc1n(c2=O)Cc2cc3ccccc3nc2-1` (stereo not given), the growth inhibition was 78.7% (active) in experiment [1] (at 50.0 µM); 83.7% (active) in experiment [2] (at 50.0 µM); 76.3% (active) in experiment [3] (at 50.0 µM); 60.2% in experiment [4] (at 50.0 µM); 72% (active) in experiment [5] (at 50.0 µM).

`CCC(CC)(COC(=O)C(O)(c1ccccc1)c1ccccc1)C[N+](C)(C)C`: the growth inhibition is -4.45% in experiment [1] (at 50.0 µM); -2.85% in experiment [2] (at 50.0 µM); 1% in experiment [3] (at 50.0 µM); -24.9% in experiment [4] (at 50.0 µM); 0.5% in experiment [5] (at 50.0 µM); -12.7% in experiment [6] (at 50.0 µM).

In the case of `O=C1[C@@H]2[C@H](C(=O)N1c1ccccc1)[C@H]1CC[C@H]2N1C(=O)c1ccccc1`, the growth inhibition in experiment [1] (at 50.0 µM) was 18.9%; in experiment [2] (at 50.0 µM), 17.4%; in experiment [3] (at 50.0 µM), 2.2%; in experiment [4] (at 50.0 µM) it was 2.75%; in experiment [5] (at 50.0 µM), 13.2%.

On to `ClCCCBr`, for which the growth inhibition in experiment [1] (at 50.0 µM) was 29.2%; in experiment [2] (at 50.0 µM) it was -7.35%; in experiment [3] (at 50.0 µM), -10.8%; in experiment [4] (at 50.0 µM), 13.3%; in experiment [5] (at 50.0 µM), 24.4%; in experiment [6] (at 50.0 µM), 21.9%.
